Experimental data taken from PubChem BioAssay AID1159580 (chemical genetic matrix, 2015).
The campaign covered roughly 5,500 compounds. About 2,000 (36%) were called active. Inconclusive results (about 18%) are left out. Cut-off read from the data, not from the text of the source: active = normalized growth mostly below about 0.91 (no sharp cut-off); inconclusive = no clear call, values can overlap the other calls; inactive = mostly above about 0.92. Some of the results follow.

Experiment: chemical genetic growth profiling, strain panel (AID 1159580);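 note: tested at 20 µM; growth read once vehicle control cultures reached saturation at 30 °C; 1 = growth at the plate median or of vehicle wells; lower values mean less growth of the strain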
Settings: growth OD

Measured: normalized growth

CC(=O)Oc1ccc2c(c1)CCC1C2CC[C@]2(C)C(=O)CCC12 (stereo not given in full)
active: S. cerevisiae deletion strains, locus YLR262C, strain YPT6 (second series), stronger effect = lower value 0.689 | S. cerevisiae deletion strains, locus YOR184W, strain ser1, stronger effect = lower value 0.86
inactive: S. cerevisiae deletion strains, locus YJR043C, strain POL32, stronger effect = lower value 0.982 | S. cerevisiae deletion strains, locus YJR066W, strain TOR1, stronger effect = lower value 0.895 | S. cerevisiae deletion strains, locus YKL009W, strain mrt4, stronger effect = lower value 0.972 | S. cerevisiae deletion strains, locus YKL068W, stronger effect = lower value 1.02 | S. cerevisiae deletion strains, locus YKL085W, strain MDH1 (second series), stronger effect = lower value 1 | S. cerevisiae deletion strains, locus YKL085W, strain MDH1, stronger effect = lower value 1 | S. cerevisiae deletion strains, locus YKL160W, strain elf1, stronger effect = lower value 0.986 | S. cerevisiae deletion strains, locus YKL190W, strain CNB1, stronger effect = lower value 1 | S. cerevisiae deletion strains, locus YKR001C, strain vps1, stronger effect = lower value 1.01 | S. cerevisiae deletion strains, locus YKR026C, strain gcn3, stronger effect = lower value 0.984 | S. cerevisiae deletion strains, locus YKR091W, strain srl3, stronger effect = lower value 0.985 | S. cerevisiae deletion strains, locus YLL001W, strain dnm1, stronger effect = lower value 0.964 | S. cerevisiae deletion strains, locus YLL026W, stronger effect = lower value 0.988 | S. cerevisiae deletion strains, locus YLL041C, strain sdh2, stronger effect = lower value 0.983 | S. cerevisiae deletion strains, locus YLR027C, strain aat2, stronger effect = lower value 0.983 | S. cerevisiae deletion strains, locus YLR039C, strain RIC1, stronger effect = lower value 0.725 | S. cerevisiae deletion strains, locus YLR058C, strain SHM2, stronger effect = lower value 0.987 | S. cerevisiae deletion strains, locus YLR102C, strain apc9, stronger effect = lower value 1.02 | S. cerevisiae deletion strains, locus YLR113W, strain HOG1, stronger effect = lower value 0.991 | S. cerevisiae deletion strains, locus YLR221C, strain rsa3, stronger effect = lower value 0.991 | S. cerevisiae deletion strains, locus YLR258W, strain gsy2, stronger effect = lower value 0.985 | S. cerevisiae deletion strains, locus YLR262C, strain YPT6, stronger effect = lower value 0.623 | S. cerevisiae deletion strains, locus YLR268W, strain sec22, stronger effect = lower value 1.01 | S. cerevisiae deletion strains, locus YLR320W, strain mms22, stronger effect = lower value 0.983 | S. cerevisiae deletion strains, locus YLR330W, strain CHS5, stronger effect = lower value 1 | S. cerevisiae deletion strains, locus YLR342W, strain FKS1 (second series), stronger effect = lower value 0.959 | S. cerevisiae deletion strains, locus YLR342W, strain FKS1, stronger effect = lower value 0.965 | S. cerevisiae deletion strains, locus YLR357W, strain rsc2, stronger effect = lower value 0.981 | S. cerevisiae deletion strains, locus YLR370C, strain arc18, stronger effect = lower value 0.975 | S. cerevisiae deletion strains, locus YLR371W, strain rom2, stronger effect = lower value 1.02 | S. cerevisiae deletion strains, locus YLR384C, strain iki3, stronger effect = lower value 0.961 | S. cerevisiae deletion strains, locus YLR418C, strain cdc73, stronger effect = lower value 0.966 | S. cerevisiae deletion strains, locus YML016C, strain PPZ1, stronger effect = lower value 1 | S. cerevisiae deletion strains, locus YML032C, strain rad52, stronger effect = lower value 0.997 | S. cerevisiae deletion strains, locus YML120C, strain ndi1, stronger effect = lower value 0.986 | S. cerevisiae deletion strains, locus YML124C, strain tub3, stronger effect = lower value 1.02 | S. cerevisiae deletion strains, locus YMR058W, strain fet3, stronger effect = lower value 0.96 | S. cerevisiae deletion strains, locus YMR078C, strain ctf18, stronger effect = lower value 0.999 | S. cerevisiae deletion strains, locus YMR125W, strain sto1, stronger effect = lower value 0.992 | S. cerevisiae deletion strains, locus YMR129W, stronger effect = lower value 0.987 | S. cerevisiae deletion strains, locus YMR205C, strain PFK2, stronger effect = lower value 0.947 | S. cerevisiae deletion strains, locus YMR223W, strain ubp8, stronger effect = lower value 0.996 | S. cerevisiae deletion strains, locus YMR231W, strain pep5, stronger effect = lower value 0.964 | S. cerevisiae deletion strains, locus YMR307W, strain GAS1, stronger effect = lower value 1.07 | S. cerevisiae deletion strains, locus YNL067W, strain RPL9B, stronger effect = lower value 0.956 | S. cerevisiae deletion strains, locus YNL071W, strain lat1, stronger effect = lower value 0.994 | S. cerevisiae deletion strains, locus YNL128W, strain TEP1, stronger effect = lower value 1.02 | S. cerevisiae deletion strains, locus YNL183C, strain NPR1, stronger effect = lower value 0.894 | S. cerevisiae deletion strains, locus YNL209W, strain ssb2, stronger effect = lower value 0.982 | S. cerevisiae deletion strains, locus YNL233W, strain BNI4, stronger effect = lower value 0.949 | S. cerevisiae deletion strains, locus YNL248C, strain rpa49, stronger effect = lower value 1 | S. cerevisiae deletion strains, locus YNL250W, strain rad50, stronger effect = lower value 1.01 | S. cerevisiae deletion strains, locus YNL271C, strain bni1, stronger effect = lower value 1.02 | S. cerevisiae deletion strains, locus YNL298W, strain CLA4, stronger effect = lower value 0.962 | S. cerevisiae deletion strains, locus YNL307C, strain MCK1, stronger effect = lower value 1.01 | S. cerevisiae deletion strains, locus YNL322C, strain KRE1 (second series), stronger effect = lower value 0.967 | S. cerevisiae deletion strains, locus YNL322C, strain KRE1, stronger effect = lower value 1 | S. cerevisiae deletion strains, locus YNR049C, strain mso1, stronger effect = lower value 0.992 | S. cerevisiae deletion strains, locus YNR052C, strain pop2, stronger effect = lower value 0.996 | S. cerevisiae deletion strains, locus YOL006C, strain TOP1, stronger effect = lower value 0.719 | S. cerevisiae deletion strains, locus YOL012C, strain htz1 1.64 | S. cerevisiae deletion strains, locus YOL147C, strain pex11, stronger effect = lower value 1.01 | S. cerevisiae deletion strains, locus YOR001W, strain rrp6, stronger effect = lower value 0.972 | S. cerevisiae deletion strains, locus YOR061W, strain CKA2, stronger effect = lower value 1 | S. cerevisiae deletion strains, locus YOR069W, strain VPS5, stronger effect = lower value 1.01 | S. cerevisiae deletion strains, locus YOR070C, strain gyp1, stronger effect = lower value 0.988 | S. cerevisiae deletion strains, locus YOR080W, strain dia2, stronger effect = lower value 0.983 | S. cerevisiae deletion strains, locus YOR083W, strain WHI5, stronger effect = lower value 0.976 | S. cerevisiae deletion strains, locus YOR106W, strain vam3, stronger effect = lower value 0.968 | S. cerevisiae deletion strains, locus YOR136W, strain idh2, stronger effect = lower value 1.01 | S. cerevisiae deletion strains, locus YOR144C, strain elg1, stronger effect = lower value 1.01 | S. cerevisiae deletion strains, locus YOR231W, strain MKK1, stronger effect = lower value 0.928 | S. cerevisiae deletion strains, locus YOR265W, strain rbl2, stronger effect = lower value 0.989 | S. cerevisiae deletion strains, locus YOR270C, strain vph1, stronger effect = lower value 0.975 | S. cerevisiae deletion strains, locus YOR290C, strain snf2, stronger effect = lower value 0.998 | S. cerevisiae deletion strains, locus YOR316C, strain cot1, stronger effect = lower value 1.03 | S. cerevisiae deletion strains, locus YPL051W, strain arl3, stronger effect = lower value 0.979 | S. cerevisiae deletion strains, locus YPL078C, strain atp4, stronger effect = lower value 0.959 | S. cerevisiae deletion strains, locus YPL106C, strain sse1, stronger effect = lower value 1.02 | S. cerevisiae deletion strains, locus YPL240C, strain hsp82, stronger effect = lower value 0.969 | S. cerevisiae deletion strains, locus YPL241C, strain CIN2, stronger effect = lower value 1.01 | S. cerevisiae deletion strains, locus YPL256C, strain CLN2, stronger effect = lower value 0.945 | S. cerevisiae deletion strains, locus YPR119W, strain clb2, stronger effect = lower value 1.01 | S. cerevisiae deletion strains, locus YPR141C, strain kar3, stronger effect = lower value 1.02 | S. cerevisiae deletion strains, locus YPR163C, strain tif3, stronger effect = lower value 1.03 | S. cerevisiae deletion strains, locus YPR167C, strain met16, stronger effect = lower value 1.02 | S. cerevisiae deletion strains, strain wtn01, stronger effect = lower value 0.997 | S. cerevisiae strains, strain wild type, stronger effect = lower value 0.993
